Test results: PubChem BioAssay AID2551 (National Center for Advancing Translational Sciences (NCATS), 2010)
About 17,000 (5.5%) of roughly 310,000 compounds were called active. Where a call stands in place of a potency, no number is given. Not shown: some 11% with an inconclusive outcome. The sample holds actives, similar compounds and a random draw of the others, so the mix is not that of the screen. A number with no mark means an inactive call. The call rests on the fitted dose curve; in most records, active means well fitted inhibition curve with a large enough effect; inconclusive means small, poorly fitted or top-dose-only effect, or effect the other way; inactive means no such curve, though single readings can be large or run the other way.
Further: nearly all actives have a fitted effect of over 60% in size.
Potency means the concentration at half of the fitted maximal effect.

These molecules were tested against Nuclear receptor ROR-gamma (Mus musculus) (UniProt P51450) (assay: qHTS for inhibitors of ROR gamma transcriptional activity). Details: Drosophila S2 Gal4-RORgamma UAS-luciferase reporter, 20 h; series mostly up to 53.6 µM.
Sequence of Nuclear receptor ROR-gamma (Mus musculus) (P51450 whole entry, looked up, the tested form may be a part): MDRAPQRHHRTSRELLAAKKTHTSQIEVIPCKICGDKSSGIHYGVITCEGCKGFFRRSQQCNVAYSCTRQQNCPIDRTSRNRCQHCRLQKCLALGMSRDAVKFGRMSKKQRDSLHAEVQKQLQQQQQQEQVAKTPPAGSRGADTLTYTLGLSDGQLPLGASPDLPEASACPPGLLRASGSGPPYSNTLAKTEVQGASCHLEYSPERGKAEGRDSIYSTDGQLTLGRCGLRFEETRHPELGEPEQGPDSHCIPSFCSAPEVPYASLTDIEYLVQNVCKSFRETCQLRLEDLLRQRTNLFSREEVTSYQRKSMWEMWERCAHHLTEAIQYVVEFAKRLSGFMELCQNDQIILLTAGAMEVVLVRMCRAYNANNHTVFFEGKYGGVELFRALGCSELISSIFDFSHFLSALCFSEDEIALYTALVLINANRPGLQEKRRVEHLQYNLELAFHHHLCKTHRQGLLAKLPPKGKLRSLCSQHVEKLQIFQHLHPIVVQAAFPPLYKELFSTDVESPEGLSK
Summary of the method: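 ROR gamma transcriptional activity was tracked as Gal4-UAS luciferase output in stably transfected Drosophila Schneider cells, with compound added 1 hr before 700 uM copper sulfate induction and a 20 hr ambient-temperature incubation.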
With O=C(O)COc1ccc(-c2nccc(-c3cccs3)n2)cc1 the Potency was 5.62 µM (active).
O=c1[nH]c2ccc(S(=O)(=O)N3CCCC3)cc2[nH]1 was tested, and the Potency was “inactive”.
With NC(=O)Cc1nc2scc(-c3ccc(Cl)cc3)c2c(=O)[nH]1 the Potency was “inactive”.
For O=C(CN(C(=O)c1csnn1)c1ccc(Br)cc1)NC1CCCC1, the Potency was “inactive”.
For COc1ccc(NC(=O)CSc2nc(SC)ns2)c(OC)c1, the Potency was “inactive”.
In the case of COc1ccc(CC(=O)Nc2ccccc2NC(=O)c2ccco2)cc1OC, the Potency is reported as “inactive”.
In the case of NNC(=O)c1nnn(-c2nonc2N)c1CN1CCCC1, the Potency is reported as “inactive”.
In the case of Cc1cccc(NC(=O)c2cccc(C(F)(F)F)c2)c1, the Potency is reported as “inactive”.
In the case of O=C(NCCCn1ccnc1)C1CCCN(S(=O)(=O)c2cc(Cl)ccc2Cl)C1 (stereo not drawn), the Potency is reported as “inactive”.
With COc1ccc(-n2ncc3c2CC(C)(C)CC3NC(=O)CCc2c(C)nn(C)c2C)cc1 (stereo not drawn) the Potency was “inactive”.
In the case of O=C(Nc1ccccc1N1CCCC1)c1ccc2ccccc2c1, the Potency is reported as “inactive”.
With CCOc1cc(C2C(C(=O)c3ccco3)=C(O)C(=O)N2Cc2ccccc2)ccc1O (stereo not drawn) the Potency was “inactive”.
With COCc1nc2ccccc2n1Cc1ccccc1Br the Potency was 6.31 µM (active).
C/C(=N\NC(=O)Cc1ccc(Cl)cc1)c1ccccn1 was tested, and the Potency was 0.398 µM (active).
In the case of CCOC(=O)CNc1nc(Cl)nc(Nc2ccc(OC)cc2OC)n1, the Potency is reported as “inactive”.
For COc1ccc(C(=O)CSc2nnc(-c3ccco3)o2)cc1, the Potency was “inactive”.
In the case of O=C(COc1ccc2c3c(c(=O)oc2c1)CCCC3)NCC(O)c1ccccc1 (stereo not drawn), the Potency is reported as “inactive”.
CC(=O)N(OCc1ccc(OC(C)C)c(Cl)c1)C(C)=O was tested, and the Potency was “inactive”.
NC(=O)C1CC(=O)N(c2ccc(OCC(=O)NCc3ccccc3)cc2)C1 (stereo not drawn) was tested, and the Potency was “inactive”.
With CCn1c(NCCc2ccc(OC)c(OC)c2)nc2c1c(=O)n(C)c(=O)n2C the Potency was “inactive”.
Brc1ccc(-c2csc(N/N=C/c3ccc4c(c3)OCO4)n2)cc1 was tested, and the Potency was 10 µM (active).
For CC(=O)OCC(NC(=O)C(Cc1ccccc1)NC(=O)OC(C)(C)C)C1OC(n2ccc(=O)[nH]c2=O)C(OC(C)=O)C1OC(C)=O (stereo not drawn), the Potency was “inactive”.
With Cc1cc(-n2nc(C)cc2C)n2nc(C)c(-c3ccccc3)c2n1 the Potency was “inactive”.
For COc1ccc(C(=O)NC(=S)NNC(=O)CCc2ccccc2)cc1, the Potency was 4.47 µM (active).
For CC1(C(=O)O)CCC(C(=O)Nc2ccc(Cl)c(Cl)c2)C1(C)C (stereo not drawn), the Potency was “inactive”.
In the case of COc1ccc(NC(=O)CN2C(=O)COc3ccc(S(=O)(=O)N4CCOCC4)cc32)c(OC)c1, the Potency is reported as “inactive”.
In the case of CNC(=S)NNC(=O)c1ccc(N(C)C)cc1, the Potency is reported as “inactive”.
For C=CCn1c(C)cc(C2=NNC(=NCC)SC2)c1C, the Potency was 0.562 µM (active).
Cc1ccc2c(c1)N(CC(=O)N1CCC(O)CC1)C(=O)CO2 was tested, and the Potency was “inactive”.
In the case of Cc1cn([C@H]2CC(F)[C@@H](CO)O2)c(=O)[nH]c1=O (stereo partly drawn), the Potency is reported as “inactive”.
CC(NC(=S)Nc1ccccc1)C1COc2ccccc2O1 (stereo not drawn) was tested, and the Potency was 6.31 µM (active).
With Cc1cc(Nc2ccc(Cl)cc2)nc(N2CCOCC2)n1 the Potency was “inactive”.
In the case of COc1cc(C2/C(=C(\O)c3ccc4c(c3)CC(C)O4)C(=O)C(=O)N2c2nnc(C)s2)cc(OC)c1OC (stereo not drawn), the Potency is reported as “inactive”.
COC(=O)[C@]1(S(=O)(=O)c2ccccc2)C[C@@H]2ON=C(c3ccc(OC)cc3)[C@@H]2C1 was tested, and the Potency was “inactive”.
In the case of CCOCCCN(C)C1CCN(C(=O)c2oc3ccccc3c2NC(=O)Cc2cccc([N+](=O)[O-])c2)CC1, the Potency is reported as “inactive”.
For COc1cc(Cl)c(C)cc1NC(=O)CN1CCCCCC1, the Potency was “inactive”.
O=S1(=O)CCOC[C@H](CC2CCCCC2)N1Cc1ccc(F)cc1 was tested, and the Potency was “inactive”.
In the case of COCCNC(=S)N(Cc1cccnc1)Cc1ccc(OC)c(OC)c1, the Potency is reported as “inactive”.
In the case of Cc1cccc(NC(=O)C(C)SCc2ccccc2)c1 (stereo not drawn), the Potency is reported as “inactive”.
O=C(NC12CC3CC(CC(C3)C1)C2)N1CCCC(CO)C1 (stereo not drawn) was tested, and the Potency was “inactive”.
With CC(N=Cc1nc(-c2ccccc2)oc1O)c1ccccc1 (stereo not drawn) the Potency was “inactive”.
In the case of Cn1c2c(c(=O)n(C)c1=O)CN(Cc1ccco1)CN2, the Potency is reported as “inactive”.
With Cc1ccc(NC(=O)CSCC(=O)NC2CCCCC2)cc1 the Potency was “inactive”.
For COc1cccc(CCNC(=O)c2cccc(NC(=O)C3=C(C)OCCS3)c2)c1, the Potency was “inactive”.
In the case of COc1ccc2nc(SCC(=O)Nc3c(C)cc(C)cc3C)[nH]c2c1, the Potency is reported as “inactive”.
For COc1ccc(OC)c(NC(=O)c2cccc(S(=O)(=O)N3CCN(C(C)=O)CC3)c2)c1, the Potency was “inactive”.
For COCCN1C(=O)C(=O)/C(=C(/O)c2ccc(S(=O)(=O)N3CCOCC3)cc2)C1c1ccc(OC)c(OC)c1 (stereo not drawn), the Potency was “inactive”.
In the case of O=C(/C=C/c1ccccc1)c1ccccc1O, the Potency is reported as “inactive”.
For Cc1ccc(NC(=O)[C@H](Cc2ccccc2)NC(=O)C2CCNCC2)cc1, the Potency was “inactive”.
Cc1cccc(C(=O)Nc2ccc(CC(=O)O)cc2)c1 was tested, and the Potency was 7.94 µM (active).
Cc1cccc(NC(=O)c2cccnc2Cl)n1 was tested, and the Potency was “inactive”.
In the case of c1ccc2[nH]c(-c3nc4ccccc4[nH]3)nc2c1, the Potency is reported as 10 µM (active).
In the case of Cc1[nH]n(-c2ccccc2)c(=O)c1/C=N/NC(=O)c1ccoc1C, the Potency is reported as 0.251 µM (active).
O=C(CO/N=C/c1ccccc1O)NNC(=O)c1ccccc1Cl was tested, and the Potency was 20 µM (active).
For CCOC(=O)c1c(S(=O)(=O)Nc2ccc(CN3CCC(C)CC3)cc2)c(C)n(C)c1C, the Potency was “inactive”.
In the case of CCCCn1c(=S)[nH]c2ncccc2c1=O, the Potency is reported as 2 µM (active).
O=C(/C=C/c1ccccc1[N+](=O)[O-])OC1CCCCC1=O (stereo not drawn) was tested, and the Potency was “inactive”.
For N#Cc1c(N2CCCCC2)nc(N)c2c(N)nc(SCC(=O)O)cc12, the Potency was 3.98 µM (active).
For CC(=O)NS(=O)(=O)c1ccc(N/C(N)=N/c2nc(C)cc(C)n2)cc1, the Potency was “inactive”.
In the case of COC(=O)/C=C\C(=O)Nc1cccc([N+](=O)[O-])c1, the Potency is reported as 3.16 µM (active).
In the case of COc1ccc(C(=O)Nc2ccccc2C(=O)N/N=C/c2ccccc2OC)cc1, the Potency is reported as 15.8 µM (active).
In the case of CCOC(=O)c1c(C)[nH]c(=S)c(C#N)c1-c1ccccc1, the Potency is reported as 12.6 µM (active).
In the case of Cc1cccc(C(=O)NNC(=O)c2cccc([N+](=O)[O-])c2)c1, the Potency is reported as “inactive”.
In the case of CCCCC(C(=O)OCC(=O)c1ccc(OC)cc1)N1C(=O)c2ccccc2C1=O (stereo not drawn), the Potency is reported as “inactive”.
CSc1ccc(CCNC(=O)CS(=O)(=O)Cc2nc(-c3ccccc3F)oc2C)cc1 was tested, and the Potency was “inactive”.
Cc1cccc(N(Cc2ccccc2)C(=O)c2ccccc2F)c1 was tested, and the Potency was “inactive”.
COc1ccc(C)cc1N(C(=O)Cn1nnc(-c2ccc(C)o2)n1)C(C(=O)NC1CCCC1)c1ccncc1 (stereo not drawn) was tested, and the Potency was “inactive”.
With COc1ccc(NC(=S)NCCNC(C)=O)cc1 the Potency was “inactive”.
For O=C(Nc1ccc([N+](=O)[O-])cc1)OCCc1ccccn1, the Potency was “inactive”.
With COc1ccc(/C=C/c2noc(-c3ccccc3OC(C)=O)n2)cc1 the Potency was 11.2 µM (active).
Cc1ccc2c(c1)C(c1ccccc1)N(C(=O)c1ccc(F)cc1)CC(=O)N2 (stereo not drawn) was tested, and the Potency was “inactive”.
In the case of O=C1/C(=C/c2ccc(F)cc2)SC(=S)N1CCCC(=O)N1CCCCC1CCO (stereo not drawn), the Potency is reported as “inactive”.
With COc1cccc(CN(C)CC(O)COC(c2ccccc2)c2ccccc2C)c1 (stereo not drawn) the Potency was “inactive”.
With Oc1c(Br)cc(/C=N/NC(=S)NCC2CCCO2)cc1Br (stereo not drawn) the Potency was 0.1 µM (active).
COc1ccccc1-c1n[nH]c2c1[C@H](C)CC[C@H]2C(C)C was tested, and the Potency was 3.16 µM (active).
For Cc1ccc(-c2ccc(=O)n(Cc3ccc(F)cc3Cl)n2)cc1, the Potency was “inactive”.
With CCN(CC)S(=O)(=O)c1cccc(-c2n[nH]c(=S)n2/N=C/c2ccc(C(=O)OC)cc2)c1 the Potency was “inactive”.
For CC(/C=C/c1ccccc1)=N\NC(=O)C1CC1(C)c1ccccc1 (stereo not drawn), the Potency was “inactive”.
COc1ccccc1-c1cnn2c(N3CCOCC3)cc(C)nc12 was tested, and the Potency was “inactive”.
With O=c1oc2ccccc2cc1-c1csc(Nc2ccc(O)cc2)n1 the Potency was “inactive”.
In the case of COc1ccc(-c2[nH]ncc2CN(C)Cc2c(C)n[nH]c2C)c(OC)c1, the Potency is reported as “inactive”.
For OC(CNCCc1ccc(Cl)cc1Cl)COc1ccccc1 (stereo not drawn), the Potency was “inactive”.
In the case of CC1=CC(C)(C)N(C(=O)CSc2nnc(-c3ccccc3)o2)c2ccc(C)cc21, the Potency is reported as “inactive”.
Molecule CCOc1cc(/C=C2\C(=N)N3N=C(C)SC3=NC2=O)ccc1OCCOc1ccccc1 has an activity change, negative = inhibition of 26.8% [at 1.91 µM].
With CSCCC(Nc1nc2ccccc2s1)C(=O)O (stereo not drawn) the Potency was “inactive”.
CCCOc1ccc(C(=O)NCCc2ccccc2)cc1 was tested, and the Potency was 11.2 µM (active).
N[C@@H](Cc1ccccc1)C(=O)N1CCC(C(=O)NCC(=O)Nc2ccc(F)cc2)CC1 was tested, and the Potency was “inactive”.
With COc1ccc(C(C)NC(=S)NC2CCCCC2)cc1OC (stereo not drawn) the Potency was 11.2 µM (active).
For CC(CCc1ccccc1)NC(=O)c1cnc(Cl)c(Cl)c1 (stereo not drawn), the Potency was “inactive”.
With O=C(Nc1nncs1)c1cccc(S(=O)(=O)N2CCCCC2)c1 the Potency was “inactive”.
With O=C(CC1C(=O)NCCN1C(=O)c1ccc([N+](=O)[O-])cc1)Nc1cccc(Cl)c1 (stereo not drawn) the Potency was “inactive”.
In the case of COc1ccc(CCN2CC(C(=O)NCCN3CCNC3=O)CCC2=O)cc1 (stereo not drawn), the Potency is reported as “inactive”.
In the case of CCCCCC(=O)Nc1ccc(C(=O)N/N=C/c2ccc([N+](=O)[O-])cc2)cc1, the Potency is reported as “inactive”.
For CCc1ccc2[nH]c(=O)c(Cc3ccccc3)c(O)c2c1, the Potency was “inactive”.
With O=C(NNC(=S)NCCCN1CCOCC1)c1ccncc1 the Potency was “inactive”.
For COCc1c(C(=O)N/N=C(\C)c2ccncc2)nnn1-c1nonc1N, the Potency was “inactive”.
In the case of Cc1ccc(N(Cc2ccccc2O)C(=O)c2ccccc2F)cc1, the Potency is reported as “inactive”.
In the case of O=C(O)c1ccc(N/N=C/c2ccc3ncccc3c2)cc1, the Potency is reported as 0.398 µM (active).
In the case of CC(C)CC[n+]1ccn(C2=C([O-])c3ccccc3C(=O)/C2=N\S(=O)(=O)c2ccccc2)c1, the Potency is reported as 11.2 µM (active).
With CC(=O)N1CCc2cc(S(=O)(=O)NC3CCCCC3)ccc21 the Potency was “inactive”.
With CCC(C(=O)NCc1cccnc1)n1nc(C)c2sc3ccccc3c2c1=O (stereo not drawn) the Potency was “inactive”.
C=CCn1c(SCc2ccccc2)nc2c1c(=O)[nH]c(=O)n2C was tested, and the Potency was “inactive”.
In the case of CC(C)OCCCNC(=O)c1cc(Sc2ccc(F)cc2)nc2ccccc12, the Potency is reported as “inactive”.
In the case of O=C(O)c1c(NC(=O)N2CCCC2)sc2c1CCCC2, the Potency is reported as “inactive”.
In the case of COc1ccc(C(=O)NC2CC(C)(C)Cc3c2cnn3-c2ccccc2)c(OC)c1 (stereo not drawn), the Potency is reported as “inactive”.
With O=C(CCN1c2ccccc2Sc2ccccc21)Nc1ccccc1 the Potency was “inactive”.
In the case of CCC1C(=O)NCCN1C(=O)c1ccc2nc(Cc3ccc(OC)cc3)oc2c1 (stereo not drawn), the Potency is reported as “inactive”.
CCn1nnnc1SCC(=O)Nc1ccc(N(C)C)cc1 was tested, and the Potency was “inactive”.
